Among the data in PubChem BioAssay (Tox21) are Potency and activation (H2AX phosphorylation) values, retold here.

Structures are written as SMILES. Records with an inconclusive call do not appear. A call without a number means that no potency is given here. Values without a mark were called inactive. Calls of active or inactive are those of the source. The call rests on the fitted dose curve; in most records, active means well fitted activation curve with a large enough effect in the signal ratio in the repeat runs (not every such curve was filed as active); inconclusive means weak or mixed curves; inactive means flat fitted curve, though single readings scatter; the % refers to the signal ratio.
Potency means the concentration at half of the fitted maximal effect.

This assay in a line: qHTS assay to identify small molecule agonists of H2AX (AID 1224845). Particulars: CHO-K1 phospho-H2AX Ser139 HTRF, 3 h; series mostly up to 154 µM. The source says:
National Center for Advancing Translational Sciences [NCATS]
NIH Chemical Genomics Center [NCGC]
U.S. Environmental Protection Agency [EPA]
National Institutes of Environmental Health Sciences [NIEHS]
National Toxicology Program [NTP]
U.S. Food and Drug Administration [FDA]
HTRF phospho-H2AX (Ser139) assay (Cisbio Bioassays, US) enables the quantitative detection of the histone variant H2AX when phosphorylated on serine 139. When double-stranded DNA breaks, either by ionizing radiation or endogenous physiological processes, H2AX becomes phosphorylated at Ser139. This phospho-Ser139 serves as a sensitive biomarker for the detection of such breaks, localizing the site of DNA repair. So, HTRF phospho-H2AX Ser139 is a pertinent assay to study genome stability, the cell cycle, DNA repair, and it serves as a biomarker for cancer, and to understand aging. Wild type CHO-K1 cells were used to identify the inducers of Phospho-H2AX Ser 139 from the Tox21 10K compound collections.
Tox21 Assay Protocol Summary:
The CHO-K1 cells suspended in culture medium containing 10% FBS were dispensed at 1000 cells/ 3 ul/well in 1536-well white wall/solid bottom plates (Greiner Bio-One North America, NC) using a Multidrop Combi (Thermo Fisher Scientific Inc., Waltham, MA). After the assay plates were incubated at 37C overnight, 23 nl of compounds at 15 concentrations (from 5-48 columns) or positive control (from 1 to 4 columns) were transferred to the assay plates using a Pintool station (Wako, San Diego, CA) into each well resulting in a final DMSO concentration of 0.76%. After 3hr incubation at 37C, 1 uL/well Supplemented Lysis buffer (diluted 100 fold blocking reagent in lysis buffer) (HTRF Phospho-H2A.X (S139) Assay kit from Cisbio US Inc., Bedford, MA) was added using a Flying Reagent Dispenser (FRD) (Aurora Discovery, CA). After 10sec spin at 1000 rpm in a plate centrifuge, the assay plates were incubated at room temperature for 30 min. Then followed by the addition of 1 uL/well detection buffer (containing a mixture of two antibodies, one labeled with cryptate, Anti pH2AX (S139)-K and another labeled with d2, Anti H2AX-d2) using FRD. After incubation at room temperature for 24 hr, the time resolved fluorescence at excitation 320 nm and emissions at 665 nm and 620 nm was measured using an Envision plate reader (PerkinElmer, Waltham, MA).
With `CC1CN1` (stereo not given), the Potency entry was “inactive”.

Consider `O=c1[nH]c(Cl)c(Cl)cc1Cl`, for which the Potency result is “inactive”.

`Clc1c(Cl)c(Cl)c(Cl)c(Cl)c1Cl`: the activation (H2AX phosphorylation) is -0.165% [at 14 µM].

On to `BrCCCBr`, for which the Potency entry is “inactive”.

For the molecule `CC(C)(C)c1ccc(OP(=O)(Oc2ccccc2)Oc2ccccc2)cc1`, the Potency entry was “inactive”.

As to `Oc1cccc(Cl)c1Cl`, the Potency result is “inactive”.

For the molecule `CCn1cc[n+](C)c1` (tested in a mixture with another compound), the Potency entry was “inactive”.

Regarding `COc1c2c(cc3c1OCO3)CCN(C)C2`, the Potency entry is “inactive”.

For `CC(C)NCC(O)c1ccccc1Cl` (stereo not given), the Potency entry was “inactive”.

For the molecule `CC1CCCC1`, the Potency result was “inactive”.

Turning to `CC1=C2C[C@H]3[C@@H](CC=C4C[C@@H](O)CC[C@@]43C)[C@@H]2CC[C@]12O[C@@H]1C[C@H](C)CN[C@H]1[C@H]2C`, the Potency entry was “inactive”.

Turning to `CC#C[C@]1(O)CC[C@H]2[C@@H]3C[C@H](C)C4=CC(=O)CC[C@]4(C)[C@H]3CC[C@@]21C`, the Potency is 7.8 µM (active).

With `CN1C(=O)[C@@H](NC(=O)c2cc3ccccc3[nH]2)N=C(c2ccccc2)c2ccccc21`, the Potency entry is “inactive”.

As for `CC(=O)[O][Pb]([c]1ccccc1)([c]1ccccc1)[c]1ccccc1`, the Potency was 0.8 µM (active).

On to `CC(C)Br`, for which the Potency result is “inactive”.

For `CCC(OC(C)=O)C(CC(C)NC)(c1ccccc1)c1ccccc1` (stereo not given), the Potency result was “inactive”.

As to `O=S(=O)(O)F`, the Potency result is “inactive”.

Consider `O=C(NC(=O)c1ccccc1Cl)Nc1ccc(OC(F)(F)F)cc1`, for which the Potency result is “inactive”.

With `CC(=O)[O-].CC(=O)[O-].CC(=O)[O-].[Cr+3]`, the Potency entry was “inactive”.

Take `NC(=O)C(Cl)Cl`: the Potency entry is “inactive”.

For the molecule `CCC(C)Br` (stereo not given), the Potency entry was “inactive”.

As to `COP(=S)(NC(C)C)Oc1ccc(C)cc1[N+](=O)[O-]` (stereo not given), the Potency entry is “inactive”.

In the case of `FC(F)C(F)(F)OCC(Cn1cncn1)c1ccc(Cl)cc1Cl` (stereo not given), the Potency entry is “inactive”.

Turning to `CSC1=N[C@@](C)(c2ccccc2)C(=O)N1Nc1ccccc1`, the Potency entry is “inactive”.

As to `C[C@H]1[C@H](c2ccc(Cl)cc2)SC(=O)N1C(=O)NC1CCCCC1`, the Potency result is “inactive”.

As to `C=CCOC(=O)c1ccccc1N`, the Potency result was “inactive”.

As to `Nc1ccc(Cl)cc1C(=O)c1ccccc1F`, the Potency result is “inactive”.

For `CNN`, the Potency result was “inactive”.

As to `CC(C)[C@@H](Nc1ccc(C(F)(F)F)cc1Cl)C(=O)OC(C#N)c1cccc(Oc2ccccc2)c1` (stereo not given in full), the Potency entry was “inactive”.

Regarding `Nc1ccccc1-c1ccccc1`, the Potency result was “inactive”.

As for `CCOP(=O)(OCC)Oc1nc(Cl)c(Cl)cc1Cl`, the Potency result is “inactive”.

`CC(C)C(Nc1ccc(C(F)(F)F)cc1Cl)C(=O)OC(C#N)c1cccc(Oc2ccccc2)c1` (stereo not given): the Potency entry was “inactive”.

Take `O=C(N[C@H]1N=C(c2ccccc2F)c2cccc3c2N(CC3)C1=O)c1cc2ccccc2[nH]1`: the Potency entry was “inactive”.

With `O.O.O.O.O.O.O.O=S(=O)([O-])[O-].[Co+2]`, the Potency entry is “inactive”.

Consider `CC(=O)O.CC(=O)O.CC(=O)O.CC(=O)O.CC(=O)O.CC(=O)O.CC(=O)O.O.O.[Cr].[Cr].[Cr]`, for which the Potency result is “inactive”.

Turning to `COC(=O)C(C)N(C(=O)c1ccco1)c1c(C)cccc1C` (stereo not given), the Potency entry is “inactive”.

Turning to `CC(C)N(C(=O)SC/C(Cl)=C/Cl)C(C)C`, the Potency entry is “inactive”.

Turning to `[O]=[Cr][O][Cr]=[O]`, the Potency result is “inactive”.

For the molecule `ClC(Cl)C(Cl)(Cl)Cl`, the Potency entry is “inactive”.

`CO/N=C(\C(=O)OC)c1ccccc1CO/N=C(\C)c1cccc(C(F)(F)F)c1`: the Potency entry was “inactive”.
